# Experimental data reported in the supplement of paper PMC11417369.
# ± gives the standard deviation of the averaged measurements. In all, about 25,000 sequences were measured (“ln(normalized median fluorescence intensity)”: median about 8.9, highest 2% from about 10 on). What follows is part of a selection rich in the highest values, with near analogues and random picks from the rest.
# System: PfAP2-LT AP2 domain (GST-tagged)
# Test: gcPBM binding intensity (ln(normalized median fluorescence intensity)); higher = stronger DNA binding
# Outline: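 Each value is the highest Masliner-normalised natural-log median intensity across replicate spots of either orientation of a probe. The probes were primer-extended double-stranded 36-bp intergenic genomic sequences on an Agilent 4 × 180k array, alongside negative controls, exposed for 1 h to GST-tagged P. falciparum DNA-binding domains expressed in E. coli. Bound protein was picked up with Alexa488 anti-GST antibody and scanned at 488 nm.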
row,Sequence,gcPBM binding intensity (ln)
1,CACAGATATATACATACACACATATATACACATATA [CACACA_site6323],9.39 ± 0.32
2,CACAAACACCCAAACACACACACACCGACATACATA [CACACA_site4410],10.1 ± 0.46
3,ATATATATATAAATATGTACATATATACATATATAC [XGTACX_site2374],8.89 ± 0.23
4,AAATATAATAAAATGACACACGCATATATATATATA [CACACA_site8900],9.775 ± 0.064
5,ATGGACATTTTATAAATCACAATGGATATTTTATAA [CACACA_negctrl_site1830],8.41 ± 0.42
6,AAGGTAAACGGACACACACACATACAAAAAAAAAAA [CACACA_site5961],9.77 ± 0.67
7,CCAACATGCAGACGCACACACAAAAAAAGCATGCAT [CACACA_site74],9.54 ± 0.4
8,CACATACACCCATACACACACATATATATTAAGATA [CACACA_site4459],9.57 ± 0.38
9,AATGATCATATATACACACACACAAAAAAAAAAAAA [CACACA_site4009],9.6 ± 0.45
10,ACACATATAATAGTTACATGCAAAAATACTTTTATT [TGCATGCA_site785],9.03 ± 0.47
11,TACATATTTTATAACTGTACTTTTTTATTATCCAAT [XGTACX_site5396],8.71 ± 0.47
12,AATAATAATTTAAAAAGTACATTCTAATAAACACGT [XGTACX_site1444],8.78 ± 0.52
13,ATGGGACATATATATACACACATATATATATATATA [CACACA_site1202],9.96 ± 0.24
14,TATACTCATATATAAACACACAAAAAAAAAAAAAAA [CACACA_site5165],8.72 ± 0.45
15,TATACACCCAGACACACACACACACCCAAAAAAAAA [CACACA_site497],10.2 ± 0.3
16,AATATATATATATATATATATTTTTGTTAGAATATG [XGTACX_negctrl_site58],8.95 ± 0.32
17,TAATATATATTATTATGTACATATATTGATTCCTTG [XGTACX_site6830],8.85 ± 0.47
18,ATTAAATCCGCACGCACACACACATATTAATAAAAA [CACACA_site3992],9.71 ± 0.33
19,AGAAAAGGACATATATGTACTTATCAATATAGAAAC [XGTACX_site1042],9.04 ± 0.48
20,TATTGTTTTAAAGAGACATGCAATATATATTATTCC [TGCATGCA_site752],8.51 ± 0.42
21,AAAATAACGAGTCAAACACACATATATATATATATA [CACACA_site2039],10.1 ± 0.2
22,GTATAATAGAAACACACACACACACCCAAAAAAAAA [CACACA_site2010],10.3 ± 0.39
23,AAAAAAAAAAAAAACACACACATATATATAATATAT [CACACA_site3172],9.37 ± 0.41
24,TTTTTTTTGGAATTCACACAAATATAACATGGGTAT [CACACA_site5185],8.7 ± 0.38
25,ACAGAAAAAAGACACACACACATAATATACATACAT [CACACA_site6991],10.1 ± 0.42
